Experimental findings from PMC6602471 are described below.

Over roughly 1,300 sequences, “log fluorescence intensity” has its median near 8.9; the highest 2% begin near 13. The entries come from a sample that favours the highest values as a whole.

This experiment addresses T1, ELK1 (Homo sapiens, UniProt P19419 1-428).
T1 sequence: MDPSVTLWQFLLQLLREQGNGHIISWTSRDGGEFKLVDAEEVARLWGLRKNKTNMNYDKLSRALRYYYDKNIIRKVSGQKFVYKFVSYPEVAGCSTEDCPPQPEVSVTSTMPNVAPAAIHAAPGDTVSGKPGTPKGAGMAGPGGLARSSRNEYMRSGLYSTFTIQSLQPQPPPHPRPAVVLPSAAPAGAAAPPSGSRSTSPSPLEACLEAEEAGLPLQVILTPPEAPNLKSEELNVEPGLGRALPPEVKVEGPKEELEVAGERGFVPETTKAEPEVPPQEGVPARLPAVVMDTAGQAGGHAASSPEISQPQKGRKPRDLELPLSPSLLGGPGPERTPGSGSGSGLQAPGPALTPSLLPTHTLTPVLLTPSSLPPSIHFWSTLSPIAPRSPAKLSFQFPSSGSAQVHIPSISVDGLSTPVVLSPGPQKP
The experiment is described as follows: custom PBM; custom protein-binding microarray; buffer, salt, pH and temperature not stated; high values mean tight binding. The settings on record: dsDNA, one strand shown.
With “TACTGACTTATATATCCGAATGCACATGAATAGACCGTCTTGATTCGCTTGACGCTGCTG”, the binding signal was 9.23 log fluorescence intensity.

On to “ATGGGACTTGACCCAACTCTGCCACGTGGGTCGTTTGTCTTGATTCGCTTGACGCTGCTG”, for which the binding signal was 8.96 log fluorescence intensity.

In the case of “TAAAGGGAAGACGGTTGTGGTTGTTCCGGGTATTAAGTCTTGATTCGCTTGACGCTGCTG”, the binding signal was 10.5 log fluorescence intensity.

On to “TCCGGCTACCAGCGCCACCCACTTCAGGCCTTGTAGGTCTTGATTCGCTTGACGCTGCTG”, for which the binding signal is 8.91 log fluorescence intensity.

For the sequence “AGGAAGTGTCGTAAACGTCGGATATCCGGTTCTTCTGTCTTGATTCGCTTGACGCTGCTG”, the binding signal is 12.3 log fluorescence intensity.

For “CACAATTTGTACAGTAATGTAGCACGCGTAACTCCTGTCTTGATTCGCTTGACGCTGCTG”, the binding signal is 8.91 log fluorescence intensity.

As to “GGAAAAAGACCCAGGGTAACACCGGAAGTGGGCTTAGTCTTGATTCGCTTGACGCTGCTG”, the binding signal was 11 log fluorescence intensity.

Turning to “TCCGGCTACCAGCTCCACCCAATTCAGGCCTTGTAGGTCTTGATTCGCTTGACGCTGCTG”, the binding signal was 8.93 log fluorescence intensity.

Turning to “CAGAAGTGTCGTAAACGTCGGATATCCGGTTCTTCTGTCTTGATTCGCTTGACGCTGCTG”, the binding signal was 12.6 log fluorescence intensity.

As for “CTGGGACTTGGCCCAACTCTGCCACGTGGGTCGTTTGTCTTGATTCGCTTGACGCTGCTG”, the binding signal is 8.95 log fluorescence intensity.

In the case of “GGAAAAAGGCCCCGGGTAACACCGGAAGTGGGCTTAGTCTTGATTCGCTTGACGCTGCTG”, the binding signal is 12.6 log fluorescence intensity.

As for “TAAAGGGAAGACGGTTGTGGTACTTCCGGGTATTAAGTCTTGATTCGCTTGACGCTGCTG”, the binding signal is 12 log fluorescence intensity.

With “CGGAAGTGTCGTAAACATCGGATATCCGGTTCTTCTGTCTTGATTCGCTTGACGCTGCTG”, the binding signal is 12.6 log fluorescence intensity.

For “GGAAAAAGGCCCGGGGTAACACCGGAAGTGGGCTTAGTCTTGATTCGCTTGACGCTGCTG”, the binding signal is 11.8 log fluorescence intensity.

In the case of “CGGAAGTGTCGTAAACGTCCGATATCCGGTTCTTCTGTCTTGATTCGCTTGACGCTGCTG”, the binding signal is 12.3 log fluorescence intensity.

For “CACAATTTTAACAGTAATGTAGCACGCGTAACTCCTGTCTTGATTCGCTTGACGCTGCTG”, the binding signal is 8.9 log fluorescence intensity.

Consider “CGGAAGTGTCGTGAACGTCGGATATCCGGTTCTTCTGTCTTGATTCGCTTGACGCTGCTG”, for which the binding signal was 11.8 log fluorescence intensity.

“CGGAAGTGTCGTAAACGTCGAATATCCGGTTCTTCTGTCTTGATTCGCTTGACGCTGCTG”: the binding signal was 11.7 log fluorescence intensity.

Turning to “GCTGCTGCGGTGCATACCCCACCGGATGTGCCCCCGGTCTTGATTCGCTTGACGCTGCTG”, the binding signal is 10.2 log fluorescence intensity.

Turning to “CGGAAGTGTCGCAAACGTCGGATATCCGGTTCTTCTGTCTTGATTCGCTTGACGCTGCTG”, the binding signal is 12.5 log fluorescence intensity.

On to “TATTAATTTCTGCCCTTATTCGCACGTGCCATAACAGTCTTGATTCGCTTGACGCTGCTG”, for which the binding signal was 8.91 log fluorescence intensity.

For the sequence “CGGAAGTGTCGTAAACGGCGGATATCCGGTTCTTCTGTCTTGATTCGCTTGACGCTGCTG”, the binding signal was 12.6 log fluorescence intensity.

Take “CGGAAGTGTCGTAGACGTCGGATATCCGGTTCTTCTGTCTTGATTCGCTTGACGCTGCTG”: the binding signal was 12.3 log fluorescence intensity.

With “TCCGGCTACCAGTTCCACCCACTTCAGGCCTTGTAGGTCTTGATTCGCTTGACGCTGCTG”, the binding signal was 9.18 log fluorescence intensity.

For the sequence “CGGAAGTGACGTAAACGTCGGATATCCGGTTCTTCTGTCTTGATTCGCTTGACGCTGCTG”, the binding signal was 12.3 log fluorescence intensity.

In the case of “TACTTACTTATATATGCGAATGCACATGAATAGACCGTCTTGATTCGCTTGACGCTGCTG”, the binding signal was 9.06 log fluorescence intensity.

Regarding “TAGAGGGAAGACGGTTGTGGTAGTTCCGGGTATTAAGTCTTGATTCGCTTGACGCTGCTG”, the binding signal was 11.2 log fluorescence intensity.

As for “TAAAGGGAAGGCGGTTGTGGTAGTTCCGGGTATTAAGTCTTGATTCGCTTGACGCTGCTG”, the binding signal was 11.5 log fluorescence intensity.

In the case of “GATTTATTTCTGCCCTTATTCGCACGTGCCATAACAGTCTTGATTCGCTTGACGCTGCTG”, the binding signal was 8.91 log fluorescence intensity.

Regarding “GATGAATTTCTGCCCTTATTCGCACGTGCCATAACAGTCTTGATTCGCTTGACGCTGCTG”, the binding signal is 8.9 log fluorescence intensity.

On to “CAGCAGAGGACTTCTTCCCTGAAGCAATTGATAACCGTCTTGATTCGCTTGACGCTGCTG”, for which the binding signal is 8.97 log fluorescence intensity.

For “TAAAGGGAAGACGGTTGTGGTGGTTCCGGGTATTAAGTCTTGATTCGCTTGACGCTGCTG”, the binding signal is 11.1 log fluorescence intensity.

Take “TACTGACTTATATATGCGGATGCACATGAATAGACCGTCTTGATTCGCTTGACGCTGCTG”: the binding signal is 9.12 log fluorescence intensity.

With “CGGAAGTATCGTAAACGTCGGATATCCGGTTCTTCTGTCTTGATTCGCTTGACGCTGCTG”, the binding signal was 12 log fluorescence intensity.

In the case of “CACAATTTTTACAGTAATGTAGCATGCGTAACTCCTGTCTTGATTCGCTTGACGCTGCTG”, the binding signal is 8.94 log fluorescence intensity.

As to “GCTGCTGCGGTGCCTACCCCACCGGATGTGACCCCGGTCTTGATTCGCTTGACGCTGCTG”, the binding signal was 10.3 log fluorescence intensity.

Regarding “CACAATTTTTACAGTAATTTAGCACGCGTAACTCCTGTCTTGATTCGCTTGACGCTGCTG”, the binding signal was 8.93 log fluorescence intensity.

Consider “TCCGGCTCCCAGCTCCACCCACTTCAGGCCTTGTAGGTCTTGATTCGCTTGACGCTGCTG”, for which the binding signal was 8.92 log fluorescence intensity.

Turning to “GCTGCTGCGGTGCATACCCCACAGGATGTGACCCCGGTCTTGATTCGCTTGACGCTGCTG”, the binding signal is 9.08 log fluorescence intensity.

With “GGAAAAAGGCCCAGGGTTACACCGGAAGTGGGCTTAGTCTTGATTCGCTTGACGCTGCTG”, the binding signal was 11 log fluorescence intensity.
